# According to PubChem BioAssay (NCI):
# The panel holds about 83,000 compounds, 20% with a hit somewhere; the sample as a whole holds those more often.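 Growth was measured after 48 h exposure to one concentration of compound in 96-well plates. Values under 10 count as active.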 Values without a mark were called inactive. Calls of active or inactive are those of the source.
# Test system: OVCAR-4 ovarian
# Test: NCI-60 one-dose screen, 48 h (100 = growth as untreated, 0 = no growth, -100 = all killed)
# Conditions: 10 µM unless noted
row,Structure (SMILES),growth
1,N/N=C(\C(=N\N)c1ccccc1)c1ccccc1,77.3%
2,C=C(C)[C@@H]1CC[C@]2(C(=O)NS(=O)(=O)c3ccccc3)CC[C@]3(C)[C@H](CC[C@@H]4[C@@]5(C)CC[C@H](OC(=O)NS(=O)(=O)c6ccccc6)C(C)(C)[C@@H]5CC[C@]43C)[C@@H]12,38.1%
3,O=[N+]([O-])c1ccc(N/N=C/c2ccccc2O)nc1,39.3%
4,CN1C(=O)N(C)C2C1NN=c1s/c(=C\c3ccc(C(F)(F)F)cc3)c(=O)n12 (stereo not given),63.8%
5,CC(C)c1ccc(-c2cnc3nonc3n2)cc1,59.5%
6,COc1ccc(N=C2CSc3nnc(-c4cc(F)c(Cl)cc4Cl)n3N2)cc1,-59.2% (active)
7,O=C1C=CN2C(=O)CC=CC2[C@@H]1O (stereo not given in full),110%
8,CCCNCCC(C)=O,107%
9,O=C(Cc1ccc([N+](=O)[O-])cc1)Oc1ccccc1,111%
10,CN(C)c1ccc(/C=C\c2cccc[n+]2C)cc1,34.1%
11,COc1cccc(NC(=O)OC(C)C)c1,93.1%
12,COC(=O)c1ccc2c(c1)nc(-c1ccc(Cl)cc1)n2-c1cc(C(C)(C)C)[nH]n1,81.4%
13,O=C1/C=C/[C@@H](O)[C@@H]2C[C@@H](O)C[C@H]2/C=C/CCC[C@H]([C@@H](O)CO)O1,72.8%
14,CC(=O)N1N=C(C2C(=O)N(C)C(=O)N(C)C2=O)CC1c1ccccc1C(=O)O (stereo not given),113%
15,Cn1c(=O)c2c(nc(N/N=C/c3ccccc3Cl)n2C)n(C)c1=O,115%
